Inconclusive results are not listed. Activity calls are given as the source filed them. The calls were made as follows, unless noted: active = hit-call score of the fitted dose curve at least 0.9, where 1 is the maximum; inactive = score below 0.9.
Experiments:
[1] = biological target: CCAAT/enhancer-binding protein beta (Homo sapiens) (UniProt P17676); assay: ATG_C_EBP_CIS: Attagene CIS-FACTORIAL HepG2 Assay for human CCAAT/Enhancer Binding Protein (C/EBP) beta (AID 2282927); details: HepG2 Attagene cis-factorial transcription factor reporter; actives raise or lower the signal
Chain of CCAAT/enhancer-binding protein beta (Homo sapiens) (P17676 whole entry, looked up): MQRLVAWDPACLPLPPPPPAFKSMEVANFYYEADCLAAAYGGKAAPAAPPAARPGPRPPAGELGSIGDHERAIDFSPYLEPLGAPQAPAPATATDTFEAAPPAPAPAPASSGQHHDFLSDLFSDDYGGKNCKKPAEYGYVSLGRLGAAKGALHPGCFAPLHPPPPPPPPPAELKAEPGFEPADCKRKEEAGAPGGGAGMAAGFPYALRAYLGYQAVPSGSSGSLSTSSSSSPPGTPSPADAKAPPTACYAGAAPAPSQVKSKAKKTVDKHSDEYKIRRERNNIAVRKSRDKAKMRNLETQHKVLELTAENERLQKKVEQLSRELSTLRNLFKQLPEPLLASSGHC
Method in brief: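 Transiently transfected HepG2 (MRTU library, endogenous TF-driven promoters); 24 h dosing; total RNA → oligo(dT) RT → PCR → 6-FAM primer extension → HpaI digest → CE; fit bidirectionally vs DMSO.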

[2] = ATG_CMV_CIS: Attagene CIS-FACTORIAL HepG2 Assay for human CMV (Internal Marker) (AID 2282928); details: HepG2 CMV promoter reporter, transcription factor profiling; actives raise or lower the signal;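 also: endpoint acts as a background internal control marker rather than a target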
Method in brief: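 Cell system: HepG2, transiently transfected multiple reporter units under cis promoters. Exposure: 24 h. Detection: RT-PCR, FAM labeling, HpaI digestion, capillary electrophoresis. Analysis: bidirectional, DMSO baseline.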

[3] = ATG_AP_1_CIS: Attagene CIS-FACTORIAL HepG2 Assay for human Activator Protein 1 (AP-1) (AID 2282931); details: HepG2 Attagene cis-factorial AP-1 reporter mRNA; actives raise or lower the signal
Method in brief: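 HepG2 cells transiently transfected with cis-element-driven reporter transcription units, dosed for 24 hours. Reporter mRNA measured by RT-PCR, 6-FAM labelling, HpaI digestion and capillary electrophoresis. Bidirectional fitting against DMSO baseline.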

[4] = ATG_EGR_CIS: Attagene CIS-FACTORIAL HepG2 Assay for human Early Growth Response 1 (EGR1) (AID 2282938); details: HepG2 Attagene CIS-FACTORIAL EGR reporter mRNA; actives raise or lower the signal
Method in brief: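 HepG2 cells transiently transfected with cis-element-driven multiplexed reporter units, dosed for 24 h. EGR1-element reporter mRNA quantified by RT-PCR, 6-FAM labelling, HpaI digestion and capillary electrophoresis; bidirectional fit versus DMSO.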

[5] = ATG_GLI_CIS: Attagene CIS-FACTORIAL HepG2 Assay for human Zinc Finger Protein GLI1 (AID 2282945); details: HepG2, Attagene cis-factorial reporter mRNA, GLI element; actives raise or lower the signal
Method in brief: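 Transiently transfected HepG2 cells report endogenous transcription factor activity via cis-element-driven reporter units. After 24 h compound exposure, reporter mRNA was measured by RT-PCR with capillary electrophoresis; bidirectional fitting against DMSO baseline.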

[6] = ATG_ISRE_CIS: Attagene CIS-FACTORIAL HepG2 Assay for human Interferon Regulatory Factor 1 (IRF1) binding to an Interferon-Stimulated Response Element (ISRE) (AID 2282948); details: HepG2 ISRE cis-reporter (Attagene), mRNA transcription readout; actives raise or lower the signal
Method in brief: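 Quantitation relies on labelled RT-PCR fragments separated by capillary electrophoresis. Human HepG2 cells bearing cis-promoter reporter constructs were treated 24 h; DMSO served as baseline for bidirectional fitting.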

[7] = ATG_M_06_CIS: Attagene CIS-FACTORIAL HepG2 Assay for M06 Transcription Factor (Internal Marker) (AID 2282950); details: HepG2 Attagene CIS-FACTORIAL M06 internal marker reporter; actives raise or lower the signal
Method in brief: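 Fluorescence-labelled RT-PCR products from cis-promoter reporter units, cut with HpaI and resolved by capillary electrophoresis, give the signal. Cells are human HepG2, dosed for 24 h. Serves as background control, fitted relative to DMSO.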

[8] = biological target: Hypoxia-inducible factor 1-alpha (Homo sapiens) (UniProt Q16665); assay: ATG_HIF1a_CIS: Attagene CIS-FACTORIAL HepG2 Assay for human Hypoxia Inducible Factor 1 (HIF1A) (AID 2282951); details: HepG2 Attagene cis-factorial HIF1a reporter transcription; actives raise or lower the signal
Chain of Hypoxia-inducible factor 1-alpha (Homo sapiens) (Q16665 whole entry, looked up): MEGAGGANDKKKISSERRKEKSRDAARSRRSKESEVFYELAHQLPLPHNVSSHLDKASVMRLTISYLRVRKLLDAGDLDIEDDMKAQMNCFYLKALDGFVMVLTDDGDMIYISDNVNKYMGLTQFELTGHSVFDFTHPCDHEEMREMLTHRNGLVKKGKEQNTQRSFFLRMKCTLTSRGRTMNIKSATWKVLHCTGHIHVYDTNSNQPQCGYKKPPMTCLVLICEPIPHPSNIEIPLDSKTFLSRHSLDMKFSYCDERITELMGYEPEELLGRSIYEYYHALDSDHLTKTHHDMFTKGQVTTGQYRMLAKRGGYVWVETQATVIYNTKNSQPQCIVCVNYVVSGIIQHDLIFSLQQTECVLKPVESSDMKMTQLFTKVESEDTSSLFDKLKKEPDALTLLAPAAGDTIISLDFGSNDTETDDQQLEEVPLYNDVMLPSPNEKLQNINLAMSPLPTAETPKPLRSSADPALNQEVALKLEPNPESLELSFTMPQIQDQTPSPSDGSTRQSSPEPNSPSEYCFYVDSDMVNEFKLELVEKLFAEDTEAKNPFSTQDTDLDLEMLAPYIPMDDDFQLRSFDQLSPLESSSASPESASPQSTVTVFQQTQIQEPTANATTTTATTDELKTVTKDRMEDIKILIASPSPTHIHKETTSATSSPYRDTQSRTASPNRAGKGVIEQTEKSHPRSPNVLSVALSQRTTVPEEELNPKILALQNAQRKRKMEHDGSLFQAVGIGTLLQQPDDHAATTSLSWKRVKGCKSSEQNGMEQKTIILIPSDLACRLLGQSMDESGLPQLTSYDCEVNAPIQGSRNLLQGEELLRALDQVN
Method in brief: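 HepG2 cells transiently transfected with multiple cis-regulated reporter transcription units measure endogenous transcription factor activity. After 24 h exposure, reporter mRNA is quantified by RT-PCR with 6-FAM labelling, HpaI digestion and capillary electrophoresis. Bidirectional fitting against DMSO.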

[9] = biological target: Heat shock factor protein 1 (Homo sapiens) (UniProt Q00613); assay: ATG_HSE_CIS: Attagene CIS-FACTORIAL HepG2 Assay for human Heat Shock Transcription Factor 1 (HSE) (AID 2282953); details: HepG2 HSE cis-reporter, Attagene RNA transcription; actives raise or lower the signal
Chain of Heat shock factor protein 1 (Homo sapiens) (Q00613 whole entry, looked up): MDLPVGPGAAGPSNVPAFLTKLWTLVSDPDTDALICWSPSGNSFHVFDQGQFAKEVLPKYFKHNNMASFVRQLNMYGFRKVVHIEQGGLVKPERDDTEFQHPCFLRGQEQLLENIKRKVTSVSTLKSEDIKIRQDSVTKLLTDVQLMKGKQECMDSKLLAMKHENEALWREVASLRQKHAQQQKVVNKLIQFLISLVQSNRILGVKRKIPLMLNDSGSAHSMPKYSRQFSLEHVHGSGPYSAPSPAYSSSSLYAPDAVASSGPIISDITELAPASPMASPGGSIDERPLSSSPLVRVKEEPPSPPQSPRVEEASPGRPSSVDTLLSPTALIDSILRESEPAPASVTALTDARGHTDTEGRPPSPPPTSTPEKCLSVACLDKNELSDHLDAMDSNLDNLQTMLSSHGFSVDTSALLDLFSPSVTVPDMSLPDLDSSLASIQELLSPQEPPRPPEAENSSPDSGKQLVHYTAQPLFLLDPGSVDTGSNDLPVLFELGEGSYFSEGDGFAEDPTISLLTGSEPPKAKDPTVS
Method in brief: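 After a 24 h incubation with test chemical, transfected HepG2 cells were harvested for RNA; reporter transcripts were measured by RT-PCR and capillary electrophoresis. Values reflect gain or loss of signal relative to DMSO.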

[10] = ATG_TAL_CIS: Attagene CIS-FACTORIAL HepG2 Assay for human TAL Basal Promoter (AID 2282966); details: HepG2 Attagene cis-factorial TAL promoter reporter; actives raise or lower the signal;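 also: background control endpoint measuring basal TAL promoter reporter mRNA not a specific factor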
Method in brief: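 Readout: reporter mRNA, fluorescence by CE. System: HepG2, transient multi-reporter transfection, endogenous TF activity. Exposure: 24 h. Analysis: bidirectional, DMSO-normalized; background control.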

[11] = biological target: X-box-binding protein 1 (Homo sapiens) (UniProt P17861); assay: ATG_Xbp1_CIS: Attagene CIS-FACTORIAL HepG2 Assay for human X-box Binding Protein 1 (XBP1) (AID 2282972); details: HepG2 XBP1 cis-element reporter, Attagene multiplex; actives raise or lower the signal
Chain of X-box-binding protein 1 (Homo sapiens) (P17861 whole entry, looked up): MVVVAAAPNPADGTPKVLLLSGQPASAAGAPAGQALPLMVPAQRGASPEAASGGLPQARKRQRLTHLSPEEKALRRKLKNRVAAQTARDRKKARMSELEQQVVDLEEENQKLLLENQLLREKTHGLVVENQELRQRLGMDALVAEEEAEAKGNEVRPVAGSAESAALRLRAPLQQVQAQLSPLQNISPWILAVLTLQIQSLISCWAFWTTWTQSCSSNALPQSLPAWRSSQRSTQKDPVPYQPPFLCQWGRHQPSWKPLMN
Method in brief: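 After a 24-hour chemical exposure of HepG2 cells carrying cis-regulated reporters, reporter mRNA levels are assessed. Quantification uses RT-PCR, 6-FAM labelling and capillary electrophoresis. Gain- or loss-of-signal is fitted against DMSO.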

[12] = biological target: Transcriptional activator Myb (Homo sapiens) (UniProt P10242); assay: ATG_Myb_CIS: Attagene CIS-FACTORIAL HepG2 Assay for human Myeloblastosis (Myb) Proto-Oncogene Transcription Factor (AID 2282986); details: HepG2 Attagene CIS-FACTORIAL Myb reporter transcription; actives raise or lower the signal
Chain of Transcriptional activator Myb (Homo sapiens) (P10242 whole entry, looked up): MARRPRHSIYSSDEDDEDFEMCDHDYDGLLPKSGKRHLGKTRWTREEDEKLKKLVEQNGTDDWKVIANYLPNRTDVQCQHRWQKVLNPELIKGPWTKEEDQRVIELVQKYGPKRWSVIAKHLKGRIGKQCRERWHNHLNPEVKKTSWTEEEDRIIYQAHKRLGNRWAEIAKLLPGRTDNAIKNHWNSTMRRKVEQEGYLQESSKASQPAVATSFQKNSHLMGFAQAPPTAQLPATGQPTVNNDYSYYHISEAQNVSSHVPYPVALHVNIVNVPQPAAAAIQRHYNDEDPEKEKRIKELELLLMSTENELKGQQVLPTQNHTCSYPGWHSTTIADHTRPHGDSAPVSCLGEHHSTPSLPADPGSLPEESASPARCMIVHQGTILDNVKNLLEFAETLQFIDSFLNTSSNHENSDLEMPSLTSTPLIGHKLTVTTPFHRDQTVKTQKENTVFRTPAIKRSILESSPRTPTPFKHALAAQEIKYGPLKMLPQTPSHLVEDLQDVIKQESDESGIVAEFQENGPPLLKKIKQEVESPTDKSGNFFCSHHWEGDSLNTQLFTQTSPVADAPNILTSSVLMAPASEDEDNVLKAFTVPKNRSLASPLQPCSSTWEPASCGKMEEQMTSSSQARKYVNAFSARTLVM
Method in brief: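 Transiently transfected HepG2 cells carrying a multiplexed cis-promoter reporter set report endogenous Myb activity after 24 h compound exposure. Reporter mRNA is read by RT-PCR with capillary electrophoresis of fluorescent products, fitted bidirectionally against DMSO.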

[13] = biological target: Nuclear respiratory factor 1 (Homo sapiens) (UniProt Q16656); assay: ATG_NRF1_CIS: Attagene CIS-FACTORIAL HepG2 Assay for human Nuclear Respiratory Factor 1 (NRF1) Orphan Gene (AID 2282987); details: HepG2 NRF1 cis-element reporter, Attagene multiplex; actives raise or lower the signal
Chain of Nuclear respiratory factor 1 (Homo sapiens) (Q16656 whole entry, looked up): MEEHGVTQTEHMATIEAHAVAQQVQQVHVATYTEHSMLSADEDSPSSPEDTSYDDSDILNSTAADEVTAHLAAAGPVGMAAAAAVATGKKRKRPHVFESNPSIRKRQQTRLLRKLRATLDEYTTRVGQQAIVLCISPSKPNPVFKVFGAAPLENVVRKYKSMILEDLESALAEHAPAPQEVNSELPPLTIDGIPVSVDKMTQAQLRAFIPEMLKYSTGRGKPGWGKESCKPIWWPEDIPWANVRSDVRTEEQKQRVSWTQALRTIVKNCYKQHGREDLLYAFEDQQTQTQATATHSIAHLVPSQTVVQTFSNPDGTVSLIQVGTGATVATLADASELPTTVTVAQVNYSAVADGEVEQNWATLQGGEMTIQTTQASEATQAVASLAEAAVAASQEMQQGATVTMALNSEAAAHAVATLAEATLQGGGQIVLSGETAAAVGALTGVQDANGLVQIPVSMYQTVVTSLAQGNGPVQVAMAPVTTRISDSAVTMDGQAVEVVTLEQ
Method in brief: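 HepG2 cells transiently transfected with multiple cis-regulated reporter units, exposed 24 h. Reporter mRNAs measured by RT-PCR, fluorescent labelling, HpaI digestion and capillary electrophoresis; bidirectional fitting against DMSO.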

[14] = ATG_NFI_CIS: Attagene CIS-FACTORIAL HepG2 Assay for human Nuclear Factor I (NFI) (AID 2282989); details: HepG2 cis-regulatory reporter, NFI response element transcription; actives raise or lower the signal
Method in brief: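 After transient transfection of HepG2 with cis-promoter reporter constructs and 24 h dosing, RNA is reverse-transcribed, amplified, 6-FAM end-labelled and HpaI-digested before capillary analysis. Bidirectional curve fitting against DMSO.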

[15] = ATG_NRF2_ARE_CIS: Attagene CIS-FACTORIAL HepG2 Assay for human Nuclear Factor Erythroid 2 Related Factor 2 (NFR2) response to Antioxidant Response Elements (ARE) (AID 2282992); details: HepG2 Attagene ARE/NRF2 reporter, transcription factor activity; actives raise or lower the signal
Method in brief: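 Cis-factorial assay: transfected HepG2 reporter library, 24 h dosing, mRNA readout via RT-PCR/CE; DMSO-referenced bidirectional analysis.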

[16] = ATG_Oct_MLP_CIS: Attagene CIS-FACTORIAL HepG2 Assay for human Octamer-Binding Transcription Factor (Oct) (AID 2282993); details: HepG2 Attagene cis-factorial Oct reporter, mRNA; actives raise or lower the signal
Method in brief: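 Cells of the HepG2 line express promoter-controlled reporter sequences whose mRNA levels, after 24 h treatment, are measured by RT-PCR and capillary electrophoresis. Increases and decreases are scored relative to DMSO.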

[17] = ATG_VDRE_CIS: Attagene CIS-FACTORIAL HepG2 Assay for human Vitamin D Receptor Element (VDRE) (AID 2282968); details: HepG2 VDRE cis-reporter transcription, actives raise or lower the signal
Method in brief: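 Cell-based multiplexed reporter format in human liver HepG2 cells, 24 h post-dose. Fluorescence from capillary electrophoresis of reporter cDNA gives the signal, with DMSO as negative control and baseline.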

[18] = biological target: Cellular tumor antigen p53 (Homo sapiens) (UniProt P04637); assay: ATG_p53_CIS: Attagene CIS-FACTORIAL HepG2 Assay for human p53 Transcription Factor (AID 2282994); details: HepG2 p53 cis-element reporter, Attagene mRNA; actives raise or lower the signal
Chain of Cellular tumor antigen p53 (Homo sapiens) (P04637 whole entry, looked up): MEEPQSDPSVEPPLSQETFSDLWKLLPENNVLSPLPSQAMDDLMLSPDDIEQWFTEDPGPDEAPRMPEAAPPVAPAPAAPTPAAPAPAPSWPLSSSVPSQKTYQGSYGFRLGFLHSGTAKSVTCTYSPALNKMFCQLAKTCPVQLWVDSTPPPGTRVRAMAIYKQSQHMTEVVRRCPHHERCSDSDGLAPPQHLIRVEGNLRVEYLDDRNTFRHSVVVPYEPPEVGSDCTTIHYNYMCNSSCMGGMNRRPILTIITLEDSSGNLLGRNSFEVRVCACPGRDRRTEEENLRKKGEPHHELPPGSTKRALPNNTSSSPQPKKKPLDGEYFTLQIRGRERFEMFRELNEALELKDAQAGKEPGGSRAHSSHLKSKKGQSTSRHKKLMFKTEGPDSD
Method in brief: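 Using HepG2 hepatoma cells carrying cis-acting multiplexed reporters, mRNA induction is detected after a 24 h exposure. Gain- and loss-of-signal responses are fitted relative to DMSO-treated cells.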

[19] = ATG_XTT_Cytotoxicity: Cytotoxicity Assessment in the Attagene TRANS-FACTORIAL HepG2 Assay (AID 2283584; active = hit-call score of the fitted dose curve at least 0.9, where 1 is the maximum)
Method in brief: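 Transfect HepG2 with GAL4-UAS reporter units, dose compound, incubate 24 h, then measure viable cell number by XTT. Fit concentration response against DMSO baseline.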

[20] = biological target: Aryl hydrocarbon receptor (Homo sapiens) (UniProt P35869); assay: ATG_Ahr_CIS: Attagene CIS-FACTORIAL HepG2 Assay for human Aryl Hydrocarbon Receptor (Ahr) (AID 2282930); details: HepG2 AhR cis-factorial reporter transcription; actives raise or lower the signal
Chain of Aryl hydrocarbon receptor (Homo sapiens) (P35869 whole entry, looked up): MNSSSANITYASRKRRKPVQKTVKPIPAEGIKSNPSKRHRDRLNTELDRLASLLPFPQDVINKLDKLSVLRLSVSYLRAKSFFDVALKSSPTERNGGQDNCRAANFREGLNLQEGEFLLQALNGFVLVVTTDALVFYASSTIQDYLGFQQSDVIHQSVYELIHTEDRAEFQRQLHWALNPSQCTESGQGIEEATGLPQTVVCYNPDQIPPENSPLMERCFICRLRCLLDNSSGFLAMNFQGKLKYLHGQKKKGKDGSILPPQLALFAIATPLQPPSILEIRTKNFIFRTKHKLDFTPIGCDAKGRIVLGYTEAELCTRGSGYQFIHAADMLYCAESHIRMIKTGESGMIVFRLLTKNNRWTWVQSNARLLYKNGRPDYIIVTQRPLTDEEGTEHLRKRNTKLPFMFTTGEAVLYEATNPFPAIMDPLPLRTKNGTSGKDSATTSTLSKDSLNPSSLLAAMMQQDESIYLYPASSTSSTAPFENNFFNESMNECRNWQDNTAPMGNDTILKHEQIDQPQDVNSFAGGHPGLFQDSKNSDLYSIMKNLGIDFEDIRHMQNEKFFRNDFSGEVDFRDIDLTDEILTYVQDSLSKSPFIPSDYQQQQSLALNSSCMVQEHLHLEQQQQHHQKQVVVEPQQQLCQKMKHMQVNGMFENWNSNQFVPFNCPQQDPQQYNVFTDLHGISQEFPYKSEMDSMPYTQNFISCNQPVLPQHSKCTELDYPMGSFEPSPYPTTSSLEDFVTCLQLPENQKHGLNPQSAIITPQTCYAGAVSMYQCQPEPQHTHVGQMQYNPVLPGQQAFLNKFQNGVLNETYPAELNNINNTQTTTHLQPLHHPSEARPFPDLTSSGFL
Method in brief: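 Read-out: reporter mRNA quantified by RT-PCR with fluorescent primer extension and capillary electrophoresis. Human HepG2 liver cells carried transfected cis-promoter reporter units and were exposed to chemical for 24 h; gain or loss fitted relative to DMSO.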

Measured: AC50

CCCCOP(=O)(O)OCCCC
inactive: [1] | [2] | [3] | [4] | [5] | [6] | [7] | [8] | [9] | [10] | [11] | [12] | [13] | [14] | [15] | [16]

O=C1C(Cl)=C(Cl)C(=O)C(Cl)=C1Cl
active: [3] 130 µM | [8] 100 µM | [9] 89.5 µM | [15] 48.7 µM
inactive: [1] | [2] | [5] | [6] | [10] | [17] | [11] | [12] | [13] | [14] | [16] | [18] | [19]

C=CCc1ccc(OC(=O)Cc2ccccc2)c(OC)c1
inactive: [1] | [20] | [3] | [6] | [7] | [8] | [9] | [10] | [11] | [12] | [13] | [14] | [16] | [18] | [19]
active: [17] 27.5 µM | [15] 11 µM

COC(=O)COc1ccc(Cl)cc1Cl
inactive: [1] | [2] | [3] | [4] | [5] | [7] | [8] | [9] | [17] | [11] | [12] | [13] | [14] | [16] | [18]

Nc1c(Cl)c(Cl)c(Cl)c(Cl)c1Cl
active: [2] 34.2 µM | [20] 31.4 µM | [15] 38.1 µM
inactive: [3] | [4] | [5] | [6] | [7] | [8] | [9] | [17] | [11] | [12] | [13] | [14] | [16]

CCc1cccc(C)c1N(C(=O)CCl)[C@@H](C)COC
inactive: [1] | [20] | [5] | [6] | [7] | [8] | [9] | [10] | [11] | [12] | [13] | [14] | [16] | [18] | [19]
active: [4] 57.9 µM | [17] 2.13 µM | [15] 7.39 µM

CC(C)(C)C(=O)CCl
active: [8] 62.4 µM | [9] 157 µM | [15] 21.6 µM
inactive: [1] | [2] | [3] | [4] | [5] | [6] | [7] | [10] | [17] | [11] | [12] | [13] | [14] | [16] | [18] | [19]
